Several values for one entry are separate records, joined by “and”; a condition that tells them apart may be missing. Equal values may be shown once.
Biological target: Glucocorticoid receptor (Homo sapiens) (UniProt P04150)
Assay: GR-GFP Redistribution (AID 450)
Conditions: U2OS GR-GFP nuclear translocation, laser cytometry, 2 h; series mostly up to 20.6 µM;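 active = compounds whose dose series gives a full or clear partial fitted curve of increased nuclear translocation; inconclusive = weak partial curve or effect only at the top dose; inactive = no dose-dependent translocation response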
Description: NIH Molecular Libraries Screening Centers Network [MLSCN]
NIH Chemical Genomics Center [NCGC]
The glucocorticoid receptor (GR) Redistribution assay (BioImage) enables the visualization of GR cytoplasmic to nuclear translocation by the use of a GR-GFP fusion. GR is normally cytosolic, however ligands such as dexamethasone, cause nuclear translocation where the protein binds to response elements and interacts with various co-factors to modulate transcription. Because both functional agonists and antagonists can induce nuclear translocation, this assay can detect ligands regardless of their effects on gene expression. GR-GFP expressing U20S cells were used here. Dexamethasone was the positive control for translocation and data normalization. Detection of nuclear translocation was performed in 1536-well plates using the Acumen laser scanning plate cytometer (TTP LabTech). Validation of this assay and a detailed protocol have been described.
NCGC Assay Protocol Summary:
GR-GFP U2OS cells were maintained in DMEM with Glutamax and high glucose, 1% v/v penicillin-streptomycin, and 0.5 mg/mL Geneticin. For cell culture, 10% […] fetal bovine serum (FBS) was used (Invitrogen #26140-079). For cell plating 10% dextran, charcoal-stripped FBS (Hyclone SH30068.03) was used. U2OS cells were trypsin treated, suspended in medium, and passed through a 40 um basket filter. The cells were seeded at 600 cells/5 uL/well into clear-bottom black sided 1536-well plates and incubated for approximately 20 hrs, 37degC, 5%, CO2 in a tissue culture incubator. Twenty-three nL of compound was delivered by pin tool and the plates were incubated as above for 2 hrs. The compounds were tested as a 7-point titration ranging from 46 uM to 0.6 nM. The cells were fixed using the Kalypsys Washer/Dispenser station. The fixing protocol involved aspiration of the cell media, addition of 6 uL/well of PBS, aspiration of PBS, addition of 5uL/well of 100% methanol, aspiration of methanol, and addition of 3 uL/well PBS with 1.5 uM propidium iodide (PI). The plates were read by the Acumen Explorer using a 1 x 8 um scan of the whole well area. PI fluorescence triggered the collection of PI and GFP signals. A nuclei population was defined by a 10 to 100 um width and depth filter that eliminated small and large fluorescent particles. Two subpopulations of nuclei were then defined by peak intensity of GFP fluorescence to obtain translocated and untranslocated objects. The number of translocated objects was used for data normalization.
Keywords: NIH Roadmap, MLSCN, MLI, MLSMR, sOGT, qHTS, NCGC
Potency is read from the fitted curve at half-maximal effect.

Sequence of Glucocorticoid receptor (Homo sapiens) (P04150 whole entry, looked up): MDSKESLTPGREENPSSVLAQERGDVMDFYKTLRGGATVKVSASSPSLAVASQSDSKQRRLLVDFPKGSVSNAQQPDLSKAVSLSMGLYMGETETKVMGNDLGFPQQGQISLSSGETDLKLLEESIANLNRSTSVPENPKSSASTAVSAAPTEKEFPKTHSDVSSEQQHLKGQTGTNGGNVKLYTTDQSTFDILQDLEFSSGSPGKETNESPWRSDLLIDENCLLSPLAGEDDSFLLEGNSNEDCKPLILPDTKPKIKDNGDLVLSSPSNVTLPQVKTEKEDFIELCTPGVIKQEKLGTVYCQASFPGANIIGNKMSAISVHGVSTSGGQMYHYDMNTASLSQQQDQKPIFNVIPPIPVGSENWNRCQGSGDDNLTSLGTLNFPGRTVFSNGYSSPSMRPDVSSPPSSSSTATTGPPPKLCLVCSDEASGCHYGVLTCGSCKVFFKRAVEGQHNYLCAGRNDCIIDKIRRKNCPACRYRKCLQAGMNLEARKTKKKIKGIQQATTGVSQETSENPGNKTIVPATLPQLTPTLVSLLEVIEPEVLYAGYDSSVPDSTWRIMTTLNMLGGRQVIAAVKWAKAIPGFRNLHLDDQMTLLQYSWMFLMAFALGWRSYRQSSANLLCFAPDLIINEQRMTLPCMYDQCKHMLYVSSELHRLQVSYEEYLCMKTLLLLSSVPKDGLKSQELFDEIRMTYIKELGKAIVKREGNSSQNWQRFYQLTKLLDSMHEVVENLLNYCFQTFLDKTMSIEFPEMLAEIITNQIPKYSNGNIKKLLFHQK

Potency, inactive:
CC(C)c1nc2n[nH]c(N)c2c2c1CCC2 > 20.6 µM
CC1(C)CC(=O)C2=C(C1)OC(N)=C(C#N)C21C(=O)N(CN2CCOCC2)c2ccccc21 (stereo not given) > 20.6 µM
CCOc1cc2nc(-c3ccc(OC)c(OC)c3)nc(N3CCOCC3)c2cc1OC > 20.6 µM
CC(NC(=O)Nc1cccnc1)(C(F)(F)F)C(F)(F)F > 20.6 µM
Cc1ccc(OCC(O)CNS(=O)(=O)c2ccccc2C(=O)O)cc1 (stereo not given) > 20.6 µM
CCOC(=O)CNC(=O)Nc1ccccc1C(=O)OC > 20.6 µM
Cc1cc(C)n(C2CCCCC2OC(=O)c2ccccc2)n1 (stereo not given) > 20.6 µM
CCOc1cccc(-c2nn3c(-c4ccco4)nnc3s2)c1 > 20.6 µM
COc1ccc(CSc2nnc3n(C)c(=O)c4c5c(sc4n23)CCCC5)cc1 > 20.6 µM
CCOC(=O)c1[nH]c2ccccc2c1NC(=O)CN(C)C > 20.6 µM
COC(=O)C(NC(=O)c1ccccc1)(Nc1nc(C)cs1)C(F)(F)F (stereo not given) > 20.6 µM
CC[C@]1(O)C[C@H]2CN(CCc3c([nH]c4ccccc34)[C@](C(=O)OC)(c3cc4c(cc3OC)N(C=O)[C@H]3[C@@](O)(C(=O)OC)[C@H](OC(C)=O)[C@@]5(CC)C=CCN6CC[C@]43[C@H]65)C2)C1 > 46 µM
CSc1ccc2c(c1)N(CC[C@H]1CCCCN1C)c1ccccc1S2 > 46 µM and > 20.6 µM
C=C(Br)Cn1c(CCCC)nc2ccccc21 > 20.6 µM
CCN1CCC[C@@H]1CNC(=O)c1c(OC)ccc(I)c1O > 46 µM
Cc1cc(CC(=O)O)c(C)cc1CC(=O)O > 20.6 µM
C[N+](C)(C)CCOP(=O)([O-])OC[C@H](O)CO > 20.6 µM
Cc1cc(C)n(-c2ncnc3sc(C)c(C)c23)n1 > 20.6 µM
CN1C(=O)C2(N=c3ccccc3=N2)c2ccccc21 > 20.6 µM
OC[C@@H]1O[C@@H](n2cnc3c(NCc4ccco4)ncnc32)[C@H](O)[C@H]1O > 46 µM
CCOC(=O)CSC1=C(C#N)C(c2ccc(C)cc2)C(C(=O)OC)C(=O)N1 (stereo not given) > 20.6 µM
CCOC(=O)CSc1nc(NC#N)nc(N(CC)CC)n1 > 20.6 µM
CC(=O)OC12CC3CC(C1)C(=NO)C(C3)C2 > 20.6 µM
Cn1c(=O)c2c(nc(Br)n2Cc2ccc3ccccc3c2)n(C)c1=O > 20.6 µM
O=C1C=C(NCCNc2c(F)c(F)c(CO)c(F)c2F)CCC1 > 20.6 µM
COc1cccc(C2C(C(=O)c3cccs3)=C(O)C(=O)N2c2cc(C)on2)c1 (stereo not given) > 20.6 µM
CCCCSc1nnc2n(CCc3ccccc3)c(=O)c3c4c(sc3n12)COC(C)(C)C4 > 20.6 µM
COC(=O)c1cc(S(=O)(=O)N2CCOCC2)c(N2CCOCC2)cc1N1CCOCC1 > 20.6 µM
CCCCOC(=O)CSC1=C(C#N)C(c2ccc3c(c2)OCO3)CC(=O)N1 (stereo not given) > 20.6 µM
C=C(C)CN1CCN(c2c(CCC#N)c(C)c(C#N)c3nc4ccccc4n23)CC1 > 20.6 µM
C[C@H](N)C1CCC(C(=O)Nc2ccncc2)CC1 (stereo not given in full) > 46 µM
CC(C)OC(=O)CC1=NC(=O)CS1 > 20.6 µM
COCCCn1cnc2c(c1=O)c1nc3ccccc3nc1n2CCc1ccccc1 > 20.6 µM
Cc1ccc(C2/C(=C(/O)c3ccc(OC(C)C)cc3)C(=O)C(=O)N2CCN2CCOCC2)cc1 (stereo not given) > 20.6 µM
COc1cccc(C(=O)NCC(=O)n2nc(C)cc2C)c1 > 20.6 µM
COC(=O)c1cc(OC)c(OC)cc1N > 20.6 µM
O=C1NC(c2cccs2)Nc2ccccc21 (stereo not given) > 20.6 µM
COCCOCCOCCC(=O)NC1CC2CCC1(C)C2(C)C (stereo not given) > 20.6 µM
CCN(CC)CCCN1C(=O)C(O)=C(C(=O)c2ccc(C)o2)C1c1ccc(C)o1 (stereo not given) > 20.6 µM
CCOC(=O)N1CCN(/C=C(\C#N)c2nc3ccccc3s2)CC1 > 20.6 µM
